Results reported in the supplement of paper PMC6555819.

Key:
Assay in all cases: PBM binding z-score (relative to random genomic background probes); higher = stronger binding; sequences stand for … in GC…GCGATTGACAGCGTAGAATGAAGG
[1] = test system: FXR:RXRa (NR concentration 270 nM, RXRa partner concentration 90 nM)
Outline: (§1)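 Regression normalization was applied to scanned fluorescence from custom Agilent 4×180K protein-binding microarrays. Before scanning, arrays were incubated 1 h with ligand-free nuclear receptor dimers, and binding was detected with antibodies against each partner (one per run). Binding z-scores use the random background probes as reference.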

[2] = test system: LXRa:RXRa (NR concentration 270 nM, RXRa partner concentration 90 nM)
Outline: as §1

[3] = test system: LXRa homodimer (NR concentration 270 nM)
Outline: as §1

[4] = test system: LXRb:RXRa (NR concentration 270 nM, RXRa partner concentration 90 nM)
Outline: as §1

[5] = test system: PPARa:RXRa (NR concentration 270 nM, RXRa partner concentration 90 nM)
Outline: as §1

[6] = test system: PPARg:RXRa (NR concentration 180 nM, RXRa partner concentration 90 nM)
Outline: as §1

[7] = test system: PPARg:RXRa 270nM:90nM, anti-RXR (NR concentration 270 nM, RXRa partner concentration 90 nM)
Outline: as §1

[8] = test system: PPARg:RXRa 30nM:10nM, anti-RXR (NR concentration 30 nM, RXRa partner concentration 10 nM)
Outline: as §1

[9] = test system: PPARg:RXRa 90nM:30nM, anti-RXR (NR concentration 90 nM, RXRa partner concentration 30 nM)
Outline: as §1

[10] = test system: LXRb homodimer (NR concentration 270 nM)
Outline: as §1

Row | Sequence | PBM binding z-score [1] | PBM binding z-score [2] | PBM binding z-score [3] | PBM binding z-score [4] | PBM binding z-score [5] | PBM binding z-score [6] | PBM binding z-score [7] | PBM binding z-score [8] | PBM binding z-score [9] | PBM binding z-score [10]
1 | CTATGTAGGTTAAGGGGGTCATTTAGTTTGAAAG | 5.01 | 4.94 | 3.42 | 6.37 | 5.83 | 8.48 | 7.62 | 6.07 | 7.54 | –
2 | CAAACTAGGTCACCGTAAGGTCAAAGTCCGCATG | 6.58 | 6.1 | 5.47 | 5.55 | – | 9.41 | 7.89 | 5.84 | 7.64 | 1.46
3 | TCAAGTAGGTTACGGGGGCATTCAGGGATGAAGA | 3.28 | 3.4 | 1.53 | 5.4 | 4.49 | 7.97 | 7.05 | 6.15 | 6.95 | –
4 | CTATGTAGGTTAAGGGGGTCATACAGTTTGAAAG | 5.2 | 5.02 | 1.99 | 6.22 | 6.21 | 8.81 | 8.13 | 6.16 | 8.11 | –
5 | CTATGTAGGTTAACGGGGTCATTCAGTTTGAAAG | 5.18 | 5.6 | 2.97 | 5.87 | 6.19 | 7.77 | 6.92 | 4.45 | 6.47 | –
6 | CGAACTAGTTCAAGGACAGTGAATCTCCGCACGC | 0.282 | 0.229 | -0.253 | -0.107 | – | – | 0.0328 | -0.735 | -0.0258 | -0.693
7 | TCGAGTAGGTAACGGGGGCATTCAGGGATGAAGA | 1.53 | 1.83 | 0.159 | 4.16 | 3.41 | 4.6 | 4.51 | 2.68 | 3.8 | –
8 | TTACCAAGGTGAAAGGTCATTGATGCACGCCTTG | 6.65 | 6.17 | 4.61 | 5.39 | – | – | 9.21 | 9.49 | 10.9 | 1.12
9 | CGAACTAGGTCAAAGGGCAGTGAAAGGCGACGTA | 5.16 | 3.62 | -0.00961 | 2.68 | – | – | 10.2 | 10.2 | 11.2 | -0.302
10 | CAAACTAGGTCACAGGGGTCAAAGTCCGTGCGTA | 7.54 | 6.48 | 5.12 | 6.61 | – | – | 8.74 | 7.69 | 9.17 | 1.67
11 | CCGAGTAGGTTACGAGGGGGCATTCATTGCGAAT | 2 | 6.78 | 1.16 | 6.12 | 3.42 | 2.64 | 3.26 | 1.35 | 2.85 | –
12 | CCTAGCCGGCCAATCTGGGTCACTCAAGGCTTGA | 0.614 | 0.785 | 0.0438 | 1.02 | – | 1.68 | 2.15 | -0.425 | 1.27 | -0.78
13 | TGAATGAGGTTAAAGGTCAGGGAACGTGGCGTCG | 7.23 | 6 | 2.34 | 5.35 | – | – | 9.95 | 12.2 | 12.1 | 1.05
14 | TTTAGTTGGTCAAAGGTCACACACTCGAAATGCG | 6.28 | 5.76 | 3.99 | 5.54 | – | – | 10.6 | 11.3 | 11.6 | 1.9
15 | CATCCAAGGTCAAAGGTCAGTGAAGAGATGACGG | 8.63 | 7.28 | 5.11 | 7.03 | – | 11.1 | 9.75 | 8.73 | 10.8 | 3.15
16 | TCTGCTAGGTCAACGATGGTCAGCGAATCTGCTA | 3.19 | 2.8 | -0.293 | 1.24 | – | 2.51 | 3.03 | 1.79 | 2.4 | -0.382
17 | CCGAGTAGGTTACGAGGGTGCATTCAGTGCGAAT | 0.536 | 5.55 | -0.00974 | 2.43 | 1.8 | 1.46 | 1.92 | 0.234 | 1.13 | –
18 | TCGAGTAAGTTACGGGGGCATTCAGGGATGAAGA | 1.79 | 1.83 | 0.43 | 4.1 | 2.64 | 1.06 | 1.98 | 1.45 | 1.77 | –
19 | TCTCGGAGGACACGAAGGTCAAAGCTTTCCAGAG | 2.68 | 2.91 | 2.05 | 2.91 | – | 1.14 | 2.53 | 2.73 | 2.51 | -0.25
20 | TCATATAGGTAAAAGGTCAAAGTCGGTGTGGTAA | 6.77 | 6.41 | 4.99 | 5.78 | – | – | 10.5 | 10.9 | 12.4 | 2.43
21 | CTTACTGGGCCAAAGGTCATTGATTCCAATGCTC | 5.59 | 5.54 | 4.28 | 5.06 | – | – | 11.2 | 14.3 | 13.6 | 0.936
22 | CCGACTGGGGCAAAGGTCACCATACTCAGTACGA | 4.94 | 4.64 | 1.94 | 4.54 | – | – | 10 | 12.4 | 11.1 | -0.206
23 | TCATATAGGTCAAAGGTGAAAGTCGGTGTGGTAA | 7.15 | 6.06 | 2.14 | 5.58 | – | – | 9.8 | 10.4 | 11.4 | 1.91
24 | CTATGGAGGTTAAGGGGGTCATTCAGTTTGAAAG | 6.34 | 5.63 | 4.04 | 6.44 | 6.28 | 6.41 | 6.6 | 3.97 | 5.74 | –
25 | CTATGTAGGTTAAGGGGGTCATTCCGTTTGAAAG | 4.77 | 5.26 | 3.1 | 6.22 | 6.1 | 8.1 | 7.77 | 5.98 | 7.6 | –
26 | CGAACTAGGTCAAAGGTCAGTGAAAGGCGACGTA | 7.45 | 6 | 2.09 | 5.55 | – | – | 11.3 | 12.7 | 14 | 0.335
27 | CCGAGCAGGTTACGAGGGGGCATTCAGTGCGAAT | 2.35 | 7.31 | 1.46 | 6.07 | 3.01 | 0.89 | 1.95 | 0.464 | 1.36 | –
